PubChem BioAssay AID488969 (Vanderbilt High Throughput Screening Facility, 2010)
The full ranking holds about 110,000 compounds; the median of “z-score” is about -0.1, and the highest 2% start at about 2. The list comes from a sample in which the highest values are over-represented; it also holds similar structures and randomly drawn compounds. Calls of active or inactive are those of the source.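 The calls were made as follows: active = z-score in the third read window above 3 or below -3; inactive = the rest.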

Biological target: Metabotropic glutamate receptor 8 (Rattus norvegicus) (UniProt P70579)
Sequence (P70579 whole entry, looked up): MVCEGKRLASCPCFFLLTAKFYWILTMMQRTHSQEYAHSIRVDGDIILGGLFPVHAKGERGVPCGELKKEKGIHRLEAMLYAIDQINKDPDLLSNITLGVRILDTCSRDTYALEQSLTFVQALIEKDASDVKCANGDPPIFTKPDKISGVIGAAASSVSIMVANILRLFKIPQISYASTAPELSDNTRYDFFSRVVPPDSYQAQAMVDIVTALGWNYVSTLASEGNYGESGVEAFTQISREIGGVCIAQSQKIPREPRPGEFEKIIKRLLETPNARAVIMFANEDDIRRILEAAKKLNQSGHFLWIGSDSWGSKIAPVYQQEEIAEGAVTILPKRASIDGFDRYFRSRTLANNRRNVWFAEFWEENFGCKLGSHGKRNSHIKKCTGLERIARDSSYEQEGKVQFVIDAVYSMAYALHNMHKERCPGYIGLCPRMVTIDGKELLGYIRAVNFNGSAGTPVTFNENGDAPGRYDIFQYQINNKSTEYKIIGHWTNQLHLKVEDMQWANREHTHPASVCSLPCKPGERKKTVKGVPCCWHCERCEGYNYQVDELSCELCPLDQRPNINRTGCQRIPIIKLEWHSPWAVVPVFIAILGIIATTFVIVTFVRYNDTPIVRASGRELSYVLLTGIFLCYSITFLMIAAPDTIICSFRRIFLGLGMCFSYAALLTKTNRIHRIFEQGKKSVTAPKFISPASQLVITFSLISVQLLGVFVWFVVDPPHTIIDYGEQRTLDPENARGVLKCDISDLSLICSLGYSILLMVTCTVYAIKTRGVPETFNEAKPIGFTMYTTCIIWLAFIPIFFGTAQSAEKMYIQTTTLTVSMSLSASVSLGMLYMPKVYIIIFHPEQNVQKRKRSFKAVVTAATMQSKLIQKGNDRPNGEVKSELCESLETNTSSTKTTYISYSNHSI
Test: rat mGluR8 modulators via GIRK flux, primary screen, cell-based, thallium flux, HTS (AID 488969)
Details: HEK293 rat mGluR8, GIRK (G protein-gated inwardly rectifying potassium channel) thallium flux, FluoZin2; at 10 µM; stronger effect = higher value; submaximal glutamate (EC20) added with thallium

In order of rising z-score:
1. CC1CCCN(c2nc3ccccc3nc2C(C#N)S(=O)(=O)c2cccs2)C1 (stereo not given)  -1.84
2. CCOc1ccc(S(=O)(=O)N(CC(=O)Nc2cc(C)on2)Cc2ccccc2Cl)cc1  -1.72
3. CC(=O)c1ccc(OC(=O)C2CC(=O)N(c3cccc(C)c3)C2)cc1 (stereo not given)  -1.58
4. CCCCOc1ccc(S(=O)(=O)NCc2csc(C)n2)cc1  -1.17
5. Cc1c(C(=O)N2CCOCC2)[nH]c2c1C(=O)CC(c1ccc(Cl)cc1)C2 (stereo not given)  -0.803
6. CCOc1nc(S(=O)(=O)c2ccc(C)cc2)c(Cl)s1  -0.802
7. CCCCNC(=O)c1ccc(N2CCC3(CC2)OCCO3)c([N+](=O)[O-])c1  -0.757
8. CCCCn1c(SCC(=O)OCC)nc2c1c(=O)[nH]c(=O)n2C  -0.555
9. N#CCCN1CCN(S(=O)(=O)c2ccc3c(c2)OCCCO3)CC1  -0.473
10. CCCCNC(=O)CCn1c(=O)c2ccccc2n(Cc2ccc(F)cc2)c1=O  -0.407
11. Cc1ccc(C2NC(=O)NC(O)(C(F)(F)F)C2C(=O)c2cccs2)o1 (stereo not given)  -0.404
12. Cc1ccccc1NC(=O)Nc1ccccc1Br  -0.375
13. N/C(=N\c1nc2ccccc2o1)NC(=O)c1ccccc1  -0.339
14. Cc1nn(-c2ccc(C(=O)O)cc2)c(C)c1Oc1ccccc1O  -0.318
15. O=C1NC(c2ccccc2)C(C(=O)c2cccs2)C(O)(C(F)(F)F)N1 (stereo not given)  -0.23
16. Cc1c(C(=O)O)[nH]c2c1C(=O)CC(c1ccccc1)C2 (stereo not given)  -0.21
17. Cn1nnc(NC(=O)c2cccc(OCc3ccccc3)c2)n1  -0.179
18. COc1cc(OC)cc(C(=O)N[C@H](C(=O)N2CCc3ccccc32)C(C)C)c1  -0.177
19. Cc1cc(C)nc(-n2nc(C)c(Oc3ccccc3O)c2C)n1  -0.176
20. O=C(CCNC(=O)c1ccccc1Cl)NCC12CC3CC(CC(C3)C1)C2  -0.16
21. CN(C)CCN1C(=O)C(O)=C(C(=O)c2cc3ccccc3o2)C1c1ccc(N(C)C)cc1 (stereo not given)  -0.145
22. COC(=O)CSc1nc2c(c(=O)[nH]c(=O)n2C)n1CCC(C)C  -0.127
23. Cc1nn(Cc2ccc(Cl)cc2Cl)c(Cl)c1/C=N/NC(=O)CNc1cccc(C(F)(F)F)c1  -0.087
24. Cc1ccc(S(=O)(=O)N2CCN(c3cc4c(cc3[N+](=O)[O-])n(C)c(=O)n4C)CC2)cc1  -0.078
25. Cc1ccc2cc(S(=O)(=O)NCCCC(=O)O)ccc2c1  -0.0725
26. COc1cc(S(=O)(=O)N(Cc2ccccc2)Cc2ccccn2)ccc1-n1cnnn1  -0.0596
27. Cc1nc(/N=C(\N)NC(=O)N2c3ccccc3Sc3ccccc32)nc2ccccc12  -0.0514
28. c1cc2c3c(cccc3c1)C(N1CCN(C3=Nc4cccc5cccc3c45)CC1)=N2  -0.0313
29. O=C(Nc1ccccc1Br)C(=O)N1CCCC1  -0.0281
30. CCOCCn1c(=NC(=O)c2cc(Cl)sc2Cl)sc2cc(S(N)(=O)=O)ccc21  -0.0217
31. CSc1ccc(C(=S)N2CCN(CCO)CC2)cc1  0.0369
32. COC(=O)c1cc2ccccc2c(-c2c(O)ccc3ccccc23)c1O  0.0387
33. Cc1ccc(C(=O)NCC2CCCO2)cc1[N+](=O)[O-] (stereo not given)  0.0557
34. CCOC(=O)C1CCC2(CC1)C(C#N)=C(N)Oc1n[nH]c(C)c12 (stereo not given)  0.0849
35. CC(C)(C)c1ccc(S(=O)(=O)NC(Cc2ccccc2)C(=O)O)cc1 (stereo not given)  0.161
36. COc1ccc(CCNC(=O)C2CC(=O)N(c3ccccc3)C2)cc1OC (stereo not given)  0.172
37. O=C(CSc1nnc(Cc2cc(=O)[nH]c(=O)[nH]2)n1-c1ccccc1)NCC1CCCO1 (stereo not given)  0.18
38. CC(CN1CCN(C)CC1)OC(=O)c1ccc(Cl)cc1Cl (stereo not given)  0.335
39. Cc1nnc(NC(=O)c2cccc(S(=O)(=O)N3CCc4ccccc43)c2)s1  0.437
40. c1cc2c3c(cccc3c1)C(N1CCCCCC1)=N2  0.822
41. CC(CN1CCN(C)CC1)OC(=O)c1ccc(Cl)cc1 (stereo not given)  1.05
42. CC(C)=CCC/C(C)=C/C=N/NC(=O)c1ccc([N+](=O)[O-])cc1  1.52
43. CCCCCn1c(SCC(=O)OC)nc2c1c(=O)[nH]c(=O)n2C  2.01
44. O=C(NNc1ccccc1Br)C(=O)n1ccc2ccccc21  2.23
45. Cc1nn(-c2ccc(C(F)(F)F)cn2)c(C)c1Oc1ccccc1O  2.25
46. CC(CN1CCCCC1)OC(=O)c1ccc(Cl)cc1Cl (stereo not given)  2.27
47. Cc1ccc(C(=O)C2C(c3cccs3)NC(=O)NC2(O)C(F)(F)F)cc1 (stereo not given)  2.58
48. Cc1nc(/N=C(\N)NC(=O)c2ccccc2)nc2ccccc12  2.8

In the case of `CCCCN(C)C1=Nc2cccc3cccc1c23`, the z-score is reported as 3.17 (active).
In the case of `Cc1c(C(=O)O)[nH]c2c1C(=O)CC(c1ccc(Cl)cc1)C2` (stereo not given), the z-score is reported as 5.28 (active).
